Screen size: about 59,000 compounds; about 30 (0.05%) were called active. No stated cut-off is given here; in the data, active means max dye-equivalent concentration above about 11 nM; inconclusive means between about 1.1 nM and that limit; inactive means weaker than that. Shown is part of a subset that was picked to be rich in actives.

A short description of this experiment: qHTS Assay for Spectroscopic Profiling in Rhodamine Spectral Region. The settings on record: Rhodamine-region fluorescence, 547/598 nm, Tris buffer. From the text:
NIH Molecular Libraries Screening Centers Network [MLSCN] NIH Chemical Genomics Center [NCGC] […] Occasionally, the artifactual effect may originate from the compound#s own spectral or other biophysical properties which generally tend to track its assay concentration. Pre-screening/profiling the library with respect to the compounds# spectral properties should help one exclude false positives early on. While the most informative fluorescent profiling data set is obtained by performing a full excitation and emission scan of each well by using a monochromator-based plate reader, such an approach is practical only on a very limited scale as scanning each well requires long time. An alternative approach, applied here, is to perform plate reader scans using selected excitation and emission wavelength pairs to generate a multidimensional relational database that correlates compound concentration and the respective relative fluorescence intensity at a given wavelength set. A standard curve of rhodamine present on each plate as six-point concentration series, was used to compute a normalized fluorescence response, termed dye-equivalent concentration, for each compound at each concentration.
NCGC Assay Protocol Summary: Buffer: 100 mM Tris buffer, pH 8.0 Dye standard plate: The wells in columns 1 through 4 of a Kalypsys polypropylene 1536-well compound plate were filled with standard solutions of fluorophore corresponding to the spectral region of interest. Solutions of rhodamine were placed in the following wells: E1, F1: 3 mM, E2, F2: 300 uM, E3, F3: 30 uM, E4, F4: zero (DMSO), G1, H1: 3 uM, G2, H2: […], G3, H3: 300 nM, G4, H4: zero (DMSO). Assay Steps: Six uL of buffer were dispensed to 1536-well Greiner black plates. Compounds and dye standards (23 nL) were transferred via Kalypsys PinTool. The plates were incubated for 15 min at room temperature, and then read on ViewLux (Perkin-Elmer) High-throughput CCD imager using 547 nm and 598 nm excitation and emission filter set. Keywords: NIH Roadmap, MLSCN, MLI, MLSMR, qHTS, NCGC, Rhodamine , Fluorescent Profiling.
(In general: Quantitative high-throughput screening tests each substance at several concentrations.)
For the molecule `O=C(O)CCC(=O)Nc1ccc(N2CCOCC2)cc1`, the max dye-equivalent concentration entry is “inactive”.
Under `CCN(CC)c1ccc(C(=O)OCC(=O)c2ccco2)cc1` stands “inactive”; under `CC1Cc2ccccc2N1C(=O)CSc1nc2ccccc2o1` (stereo unspecified), “inactive”.
With `O=C(CCCC(=O)N(CC(=O)NC1CCCC1)Cc1ccccc1Cl)Nc1ccccn1` the entry was “inactive”; with `CCCCCOC(=O)NCCOC(=O)Nc1ccc(C(=O)OCC)cc1`, “inactive”; with `CCCC(=O)Nc1nnc(CC(=O)OCC)s1`, “inactive”.
For `COC(=O)CN(c1cccc(C(C)=O)c1)S(C)(=O)=O`, the max dye-equivalent concentration result was “inactive”.
With `OCc1n[nH]c(CO)n1` the entry was “inactive”; with `CC(=O)Nc1ccc(S(=O)(=O)N2CCN(CCCOc3cc(C)ccc3C)CC2)cc1`, “inactive”.
Under `Cc1nc2ccc(S(=O)(=O)NCC(=O)NCCN3CCCCC3C)cc2s1` (stereo unspecified) stands “inactive”.
Under `Cn1c(SCC(=O)Nc2cccc(O)c2)nnc1-c1ccc(S(=O)(=O)N2CCOCC2)cc1` stands “inactive”; under `CC(C)C[C@H](NC(=O)Nc1cccc(C(F)(F)F)c1)C(=O)O`, “inactive”; under `O=C1CCCc2c1[nH]c1ccc(Br)cc21`, “inactive”.
As for `CC(=O)c1cccc(NC(=O)N2CCCC2C(=O)NCCC(C)C)c1` (stereo unspecified), the max dye-equivalent concentration result was “inactive”.
With `CC1=NCCN1S(=O)(=O)c1ccc(Br)c(C)c1` the entry was “inactive”.
With `CCn1c(-c2cc(OC)ccc2OC)csc1=Nc1c(C)n(C)n(-c2ccccc2)c1=O` the entry was “inactive”.
Under `Cc1cc2nc(-c3ccc(NC(=O)c4cccnc4)cc3)oc2cc1C` stands “inactive”; under `O=C(Nc1ccccc1)Nc1ccccc1C(=O)NCc1ccco1`, “inactive”; under `CC(C)NC(=O)N1CC[C@@]2(CCCN(C(=O)c3cccc(F)c3)C2)C1`, “inactive”.
For the molecule `O=C(COC(=O)c1ccc2c(c1)OCCO2)NCc1ccccc1`, the max dye-equivalent concentration result was “inactive”.
With `O=C(Nc1ccc(NC(=O)c2cccs2)cn1)c1ccco1` the entry was “inactive”.
Under `COc1ccc2c(c1)CCc1c(C(=O)N3CCCC3)noc1-2` stands “inactive”.
Turning to `COc1ccc2oc(=O)c(C(=O)N3CCN(c4ccccc4F)CC3)cc2c1`, the max dye-equivalent concentration entry is “inactive”.
Under `COc1ccccc1C(=O)N1CCNC(=O)C1CC(=O)Nc1ccc(Cl)cc1` (stereo unspecified) stands “inactive”; under `O=C(NCc1ccco1)c1sc2cccc(F)c2c1Cl`, “inactive”; under `CCc1cccc2c3c([nH]c12)C(CC)(CC(=O)O)OCC3` (stereo unspecified), “inactive”.
Consider `O=C(O)[C@@H](O)Cc1ccccn1`, for which the max dye-equivalent concentration result is “inactive”.
For the molecule `CCOc1ccc2c(c1)cc(CN(C(=O)CC)C1CCCCC1)c1nnnn12`, the max dye-equivalent concentration entry is “inactive”.
Under `CCCCSc1nnc(-c2ccc(NC(=O)CC)cc2)n1C` stands “inactive”; under `COc1ccc(S(=O)(=O)N2CCCC(C(=O)Nc3ccc(NC(=O)c4ccccn4)cc3)C2)cc1` (stereo unspecified), “inactive”.
In the case of `COc1ccc(CC(=O)n2nc(-c3cccnc3)nc2N)cc1`, the max dye-equivalent concentration result was “inactive”.
Under `Cc1ccc(/C(=C/CN2CCCC2)c2ccccn2)cc1` stands “inactive”.
Consider `Cc1cc(=O)oc(C)c1C(=O)NC1CC(C)(C)NC(C)(C)C1`, for which the max dye-equivalent concentration result was “inactive”.
With `O=C(Nc1cccnc1)c1noc2c1CCCCC2` the entry was “inactive”.
With `O=C(O)c1cscn1` the entry was “inactive”; with `COC(=O)NC1(C(F)(F)F)NC(=O)N(C2CCCCC2)C1=O` (stereo unspecified), “inactive”; with `CCO/C([O-])=N/c1c[n+](N2CCOCC2)no1`, “inactive”.
As for `COc1ccc(N=Cc2c(O)[nH]c3ccccc23)cc1OC`, the max dye-equivalent concentration entry was “inactive”.
With `COc1cc(Cl)c(C)cc1NC(=O)CSc1nnc(-c2cccnc2)n1Cc1ccco1` the entry was “inactive”.
Turning to `O=C(O)[C@@H]1CCCN1c1ncnc2sc3c(c12)CCC3`, the max dye-equivalent concentration result is “inactive”.
Take `C=CCc1cccc2cc(C(=O)N3CCN(C(=O)OCC)CC3)c(=O)oc12`: the max dye-equivalent concentration result is “inactive”.
For `CCOC(=O)CSc1nc2c(sc(=S)n2CCc2ccccc2)c(=O)n1Cc1ccco1`, the max dye-equivalent concentration entry was “inactive”.
With `Nc1nnnn1/N=C/c1cccs1` the entry was “inactive”.
With `CC1(C)CC(O)C(CCC(O)c2ccccc2)C(C)(C)N1` (stereo unspecified) the entry was “inactive”; with `CCOc1nc(-c2ccc(OC)cc2)ccc1-c1noc(-c2cc(OC)c(OC)c(OC)c2)n1`, “inactive”.
With `CC1CCCN(C(=O)Cn2c(=O)oc3ccccc32)C1` (stereo unspecified) the entry was “inactive”; with `C/C(=C(\C#N)C(=O)NCCCN1CCOCC1)N(C)C`, “inactive”.
With `CCNS(=O)(=O)c1ccc(NC(=O)Nc2cccc(C(F)(F)F)c2)cc1`, the max dye-equivalent concentration result is “inactive”.
Under `O=C(c1csnn1)N1CCC[C@@]2(CCN(c3cccc(-c4ccccc4)c3)C2)C1` stands “inactive”.
With `C=C(Br)CN1CCN(CC(=C)Br)CC1` the entry was “inactive”.
In the case of `CS(=O)(=O)N1CCC2(CC1)CN(c1ccncc1)C2`, the max dye-equivalent concentration result was “inactive”.
Under `CCCn1c(SCC(=O)Nc2cccc(C(=O)OCC)c2)nnc1-c1ccoc1C` stands “inactive”; under `COCCn1c(=O)c(CCc2ccccc2)nc2cnc(N3CCNCC3)nc21`, “inactive”; under `CC(C)C(c1nnnn1CCc1ccccc1)N1CCN(C(=O)c2ccco2)CC1` (stereo unspecified), “inactive”.
Under `NC(=O)CSc1oc(-c2cccs2)nc1S(=O)(=O)c1ccccc1` stands “inactive”; under `CC(C)(O)C#Cc1ccc(C(=O)N2CCC(C(N)=O)(N3CCCCC3)CC2)cc1`, “inactive”.
